# Screening results (PubChem BioAssay)
# HCV inh: HCV inhibition; Huh7.5.1 HCVcc-Cre infection, luciferase reporter, 44 h; Potency, µM (top dose mostly 41.8 µM), for inactives: at the top dose activity change, negative = inhibition, usual class: inhibitors; actives 3.4% (n = 340,000); active = well fitted inhibition curve with a large enough effect; inconclusive = small, poorly fitted or top-dose-only effect, or another doubt; inactive = no such curve, though single readings can be large or run the other way; note: potency is the fitted concentration of half-maximal effect
#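 1,000 cells/well; 4 h culture; + compound; + HCVcc-Cre (~0.5 moi); 44 h; luciferase substrate, RT 15 min; read 15 sec.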
# HCMV inh: inhibitors of human cytomegalovirus. HFF cells, HCMV-luciferase reporter, 72 h; stronger effect = lower value. actives 4.5% (n = 410,000). activity change, negative = inhibition, % at 57.5 µM; in the data active = activity change below about -60%; inconclusive = no clear call, values can overlap the other calls; inactive = above about -39%
#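 After 16 h attachment at 37C, HFF cells received test compound and HCMV-luciferase (1 PFU/cell); reporter luminescence read 72 h later, data normalized against buffer-only and known inhibitor Salinomycin.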
# Vaccinia Venus: inhibitors of vaccinia virus (Venus reporter). Vaccinia virus Venus reporter expression, fluorescence. Potency, µM (titrated, usually from 36.5 µM), without a hit: top-dose activity change, negative = inhibition, actives largely listed as inhibitors. actives 0.46% (n = 330,000). AID 720580; calls by dose curve; tested in A549 cells; note: potency is the fitted concentration of half-maximal effect; nearly all actives have a fitted effect of over 30% in size
# FMDV inh: blocks foot and mouth disease virus; actives 1.2% (n = 410,000); FMDV antiviral cell-based qHTS; Potency, µM (titrated, usually from 57.9 µM), for inactives: top-dose activity change, negative = inhibition, actives largely listed as inhibitors; AID 1159524; calls by dose curve; tested in HEK293T cells; note: read-out not given here; potency is the fitted concentration of half-maximal effect; nearly all actives have a fitted effect of over 45% in size
# VACV mCherry inh: vaccinia inhibition (mCherry reporter); Vaccinia virus mCherry reporter infection, fluorescence; actives 0.63% (n = 310,000); Potency, µM (doses to about 36.5 µM), without a hit: top-dose activity change, negative = inhibition, hits mostly inhibitors; calls by dose curve; tested in A549 cells; note: potency is the fitted concentration of half-maximal effect; nearly all actives have a fitted effect of over 35% in size
# Starred values were filed as active, the others as inactive; i = inactive; ? = inconclusive; · = not tested or not shown. An excerpt weighted towards active compounds, which were near 7.3% of everything screened. % is set by controls: 0 for no effect and ±100 for the full control effect.
SMILES,HCV inh,HCMV inh,Vaccinia Venus,FMDV inh,VACV mCherry inh
CCN(CC)S(=O)(=O)c1cccc(S(=O)(=O)N2CCCCC2)c1,7%,0,-27%,·,-4%
COc1ccc2nc(NC(=O)c3nc(S(=O)(=O)Cc4cccc(C)c4)ncc3Cl)sc2c1,·,-100*,?,?,?
COC(=O)c1ccc(Oc2nc(Nc3ccc(C)c(C)c3)nc(N(C)C)n2)cc1,8.9µM*,-10,·,?,·
CSC1=NC(C)(C)C=C(/C=C/c2ccc(Cl)cc2)N1,8.9µM*,-74*,-25%,20µM*,-25%
CC(=O)c1c(NCCc2ccccc2)nc(=S)n(-c2ccccc2)c1C,?,-101*,·,?,·
O=C(Cc1ccc(NC(=O)N2CCCCc3ccccc32)cc1)Nc1ccccc1Br,·,13,-17%,-7%,-15%
CCC(C)N(Cc1ccc(OC)cc1OC)S(=O)(=O)c1cc(Br)ccc1Br (configuration not stated),·,-25,·,·,·
Cc1cc(-c2nnc(-c3ccccc3)c(-c3ccccc3)n2)c(C)o1,?,-65*,·,-13%,·
COC(=O)C1CCN(Cc2ccc3c(c2)CN(C(=O)C2Cc4ccccc4O2)CCO3)CC1 (configuration not stated),·,·,10%,-12%,-4%
COc1ccc(C(=O)N/N=C(\C)c2cccc(NC(=O)c3ccc(F)cc3)c2)c(OC)c1,?,-61*,?,23%,?
CC(C)(C)N(NC(=O)c1ccccc1)C(=O)c1ccc(C(=O)N(NC(=O)c2ccccc2)C(C)(C)C)cc1,3%,-60*,-17%,-23%,?
Cn1c(=O)c2c(nc(NCc3ccc4c(c3)OCO4)n2Cc2ccc(F)cc2)n(C)c1=O,11µM*,-34,·,?,·
Cc1ccccc1OCC(=O)Nc1ccc(C(=O)OCc2cc(=O)n3c(C)csc3n2)cc1,·,-87*,0%,4%,i
COC(=O)c1nc(NC(=O)c2ccccc2Br)n[nH]1,5%,25,-14%,20µM*,i
COc1ccc2[nH]c(=O)c(CN(CCO)S(=O)(=O)c3c(C)ccc4nsnc34)cc2c1,11%,-3,·,-12%,·
Cc1cc(C)c(Cn2c(=O)n(CCCCCC(=O)NCc3ccc4c(c3)OCO4)c(=O)c3sccc32)c(C)c1,·,32,-17%,-16%,-22%
Cc1ccc(-c2cn3c(n2)sc2cc(C(=O)N4CCCCC4)ccc23)cc1,·,·,-12%,?,-12%
Cc1cccc(NC(=O)COc2cccc3c2CCN(C)C3=O)c1C,?,-6,-17%,?,1%
CN1CCN(c2ccccc2NC(=O)c2sc3ccccc3c2Cl)CC1,13µM*,41,5%,-22%,2%
Cn1cc(/C=C/c2cc[n+](C)cc2)c2cc(Cl)ccc21,?,-102*,-3%,-16%,?
Cn1c(=O)c2sccc2n2c(CCCC(=O)Nc3ccc(Oc4ccc(Cl)cc4)cc3)nnc12,·,-76*,-29%,?,?
Cc1cnc(NC(=O)COc2cccc3c2OC(C)(C)C3)s1,?,-88*,1%,-11%,7.9µM*
COc1ccc(N(C)S(=O)(=O)c2cccc(C(=O)Nc3cccc(C(=O)NC4CC4)c3)c2)cc1,14µM*,-8,-20%,-17%,35%
CC(=O)NC(Cc1c(F)c(F)c(F)c(F)c1F)C(=O)NCC(N)C(=O)c1ccccc1 (configuration not stated),·,·,-14%,·,-2%
O=C(O)c1cc(-c2cccc([N+](=O)[O-])c2)nc2ccccc12,17%,0,-7%,8%,i
SMILES,HCV inh,HCMV inh,Vaccinia Venus,FMDV inh,VACV mCherry inh
CCOC(=O)c1cccc(NC(=O)N2Cc3ccccc3Oc3ncccc32)c1,·,-26,-4%,-20%,-9%
Cc1ccc(S(=O)(=O)c2nnn3c2nc(N2CCN(c4ccccc4F)CC2)c2ccccc23)cc1C,·,0,-6%,14%,-16%
COc1ccc(S(=O)(=O)NCc2ccc(C(=O)N3CCN(Cc4ccccc4)CC3)cc2)cc1,32µM*,?,·,?,·
CCC/C(=N/Nc1ccc(Cl)cc1)c1cnnc(-c2ccccc2)n1,14µM*,·,·,-11%,·
Cc1ccccc1NS(=O)(=O)c1cc(C(=O)Nc2ccccc2-c2ccccc2)ccc1Cl,11µM*,8,-20%,10%,i
Cc1ccccc1-c1cc2c(c(OC3CCOC3)c1)OCCN(C(=O)Cn1cccn1)C2 (configuration not stated),·,·,-10%,2%,i
Cc1cc(C)c(S(=O)(=O)Nc2ccc3c(c2)CCC3)c(C)c1,11µM*,-85*,-16%,80%,i
Cc1cccc2c1-c1sc(C(=O)NCCCN3CCN(c4cccc(Cl)c4)CC3)cc1CO2,·,-75*,-16%,-32%,-11%
Cc1ccc(NC(=O)c2ccc3c(=O)n4c(nc3c2)CCCCC4)cc1F,10µM*,16,-16%,-10%,-20%
COc1ccccc1NC(=S)NN=C(C)c1ccccn1,?,-102*,?,1%,?
Cc1cccc(OCCCC(=O)Nc2ccc(Cl)c(S(=O)(=O)N3CCOCC3)c2)c1,7.9µM*,-37,·,?,·
CCN1C(=O)N(C)C2(c3ccccc3)N(C)C(=O)N(C)C12c1ccccc1 (configuration not stated),14%,3,-8%,-4%,·
COc1ccc(/C=C2\CN(Cc3ccccc3)C/C(=C\c3ccc(OC)c(O)c3)C2=O)cc1O,6.3µM*,-101*,?,-12%,7.9µM*
Cc1ccccc1CN1CCN(c2ncc(C(=O)NCCN(C)C)s2)C1=O,·,-18,·,·,·
COc1ccc(S(=O)(=O)N2CCOCC2)cc1NC(=O)CN(C)CC(=O)Nc1cccc(F)c1,-21%,8,·,1%,·
COc1ccc(C)cc1NC(=O)c1cc(S(=O)(=O)N2CCCC2)cn1C,-2%,28,-2%,34%,12%
CCCN1CNc2c(c(=O)[nH]c(=S)n2CCc2ccc(Cl)cc2Cl)C1,·,·,-26%,·,-3%
O=C(/C=C/c1ccco1)NC(=S)Nc1cc(-c2nc3ccccc3s2)ccc1Cl,-1%,280,-29%,6%,i
Cc1ccc(S(=O)(=O)N2CCN(Cc3ccccc3)CC2)c(C)c1NS(C)(=O)=O,·,2,0%,-17%,-6%
COc1cc(OC)c(OC)cc1/C=C/c1nccc2ccccc12,·,·,-21%,·,-21%
CCOC(=O)CC1(CCc2ccccc2)Oc2ccccc2N1S(=O)(=O)c1ccc(C)cc1 (configuration not stated),·,?,0%,0%,-27%
COc1ccc(S(=O)(=O)N2CCCCC2)cc1NC(=O)c1ccc2ccccc2n1,?,?,-10%,20%,-11%
Cc1ccc(OCC(=O)Nc2ccc(C(=O)OCc3cc(=O)n4c(C)csc4n3)cc2)cc1,·,-22,-14%,-3%,i
